According to ChEMBL document CHEMBL1201862, “PubChem BioAssay data set” (2004):
About 2,100 (0.53%) of roughly 400,000 compounds were called active. Another 14% or so got no clear call; they are omitted. The rule behind the calls is not given here. What follows is part of a selection rich in actives, with near analogues and random picks from the rest.

These molecules were tested against Ataxin-2 (Homo sapiens) (UniProt Q99700) (assay: qHTS for Inhibitors of ATXN expression.).
Chain of Ataxin-2 (Homo sapiens) (Q99700 whole entry): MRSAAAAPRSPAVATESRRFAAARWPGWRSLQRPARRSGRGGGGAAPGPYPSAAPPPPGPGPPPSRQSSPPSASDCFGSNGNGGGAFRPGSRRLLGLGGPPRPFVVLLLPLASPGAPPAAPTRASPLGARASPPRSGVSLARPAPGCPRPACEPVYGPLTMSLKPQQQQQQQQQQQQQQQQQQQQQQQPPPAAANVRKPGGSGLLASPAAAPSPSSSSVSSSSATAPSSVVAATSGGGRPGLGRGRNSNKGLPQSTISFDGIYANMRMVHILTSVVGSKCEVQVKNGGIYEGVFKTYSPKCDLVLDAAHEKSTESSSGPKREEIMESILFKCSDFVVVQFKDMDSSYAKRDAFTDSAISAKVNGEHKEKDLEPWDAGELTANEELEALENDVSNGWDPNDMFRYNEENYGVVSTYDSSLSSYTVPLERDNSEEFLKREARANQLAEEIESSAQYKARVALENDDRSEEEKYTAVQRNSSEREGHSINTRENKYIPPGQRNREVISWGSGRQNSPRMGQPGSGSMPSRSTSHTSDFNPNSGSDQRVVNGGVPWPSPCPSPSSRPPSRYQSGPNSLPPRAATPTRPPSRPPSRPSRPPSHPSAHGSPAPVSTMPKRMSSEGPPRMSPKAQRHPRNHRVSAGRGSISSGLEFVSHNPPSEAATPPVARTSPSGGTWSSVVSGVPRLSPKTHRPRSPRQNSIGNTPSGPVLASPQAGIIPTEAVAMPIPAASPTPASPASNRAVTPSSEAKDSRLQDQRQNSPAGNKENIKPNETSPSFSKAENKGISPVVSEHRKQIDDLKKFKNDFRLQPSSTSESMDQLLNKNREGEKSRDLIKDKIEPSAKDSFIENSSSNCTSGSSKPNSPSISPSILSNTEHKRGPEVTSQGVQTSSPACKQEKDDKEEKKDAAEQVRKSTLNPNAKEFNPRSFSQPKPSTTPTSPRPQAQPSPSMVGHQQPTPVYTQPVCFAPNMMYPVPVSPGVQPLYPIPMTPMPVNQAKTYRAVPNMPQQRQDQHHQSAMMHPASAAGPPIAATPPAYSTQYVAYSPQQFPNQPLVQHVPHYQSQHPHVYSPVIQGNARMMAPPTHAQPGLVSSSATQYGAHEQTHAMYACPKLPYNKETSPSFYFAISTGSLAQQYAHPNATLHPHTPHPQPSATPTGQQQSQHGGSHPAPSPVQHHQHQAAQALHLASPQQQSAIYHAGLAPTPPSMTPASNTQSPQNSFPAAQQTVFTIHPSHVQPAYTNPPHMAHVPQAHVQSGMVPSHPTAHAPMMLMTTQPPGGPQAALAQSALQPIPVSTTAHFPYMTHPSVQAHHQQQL
Assay type: functional
In the case of FC(F)(F)c1ccccc1/C=N/Nc1ccccn1, the Potency is reported as “inactive”.
In the case of COCCNC(=O)c1cnn2c(C(F)(F)F)cc(-c3ccc(C)cc3)nc12, the Potency is reported as “inactive”.
With CCOC(=O)C1=C(C)N=c2s/c(=C/c3ccc(OCC(=O)O)cc3)c(=O)n2C1c1ccc(OC)cc1OC (configuration not stated) the Potency was “inactive”.
With CCCCn1c(NC(C)=O)c(C#N)c2nc3ccccc3nc21 the Potency was “inactive”.
In the case of COc1ccc(C2C=C(c3ccccc3)Nc3ncnn32)cc1 (configuration not stated), the Potency is reported as “inactive”.
For CC(=O)Nc1cccc(-c2csc(Nc3cc(C)ccn3)n2)c1, the Potency was 25.1 µM (active).
O=C(Nc1ccc(N2CCN(C(=O)c3ccco3)CC2)c(Cl)c1)c1cc2ccccc2o1 was tested, and the Potency was 22.4 µM (active).
With Cc1cc(/C=C(\C#N)C(=O)NCc2cccs2)c(C)[nH]1 the Potency was “inactive”.
Cc1cccc(NC(=O)CSc2nc3ccccc3c3nc(CCn4cncc4C)nn23)c1 was tested, and the Potency was 31.6 µM (active).
O=C(O)CN1C(=O)/C(=C\c2cccc(OCc3ccc(Cl)cc3)c2)SC1=S was tested, and the Potency was “inactive”.
With C=CCN1C(=O)/C(=C/c2ccc(OC(C)=O)c(OCC)c2[N+](=O)[O-])SC1=S the Potency was 31.6 µM (active).
In the case of CN1CCN(/C=N/c2nc3ccccc3nc2N2CCCC2)CC1, the Potency is reported as “inactive”.
COC(=O)c1cc(=O)nc(NN=C2c3ccccc3-c3ccccc32)s1 was tested, and the Potency was 14.1 µM (active).
CC[C@@H]1C(c2ccccc2)=NN(c2ccc(Br)cc2)[C@H]1C(=O)N1CCOC1=O was tested, and the Potency was “inactive”.
With CN(C)CCN(Cc1cc2cc3c(cc2nc1O)OCO3)C(S)=NCC1CCCO1 (configuration not stated) the Potency was “inactive”.
In the case of CNc1nc(-c2ccccc2)cc(-c2ccccc2)n1, the Potency is reported as “inactive”.
In the case of CCOC(=O)C1CCN(S(=O)(=O)c2cc3c(cc2C)NC(=O)CO3)CC1, the Potency is reported as “inactive”.
In the case of CCc1ccc(NC(=O)N(Cc2cn(CC)c3ccccc23)C2CCCCC2)cc1, the Potency is reported as 35.5 µM (active).
In the case of O=C(c1ccc(F)cc1)C1CCN(S(=O)(=O)c2ccccc2)CC1, the Potency is reported as “inactive”.
C/N=c1\scc(C)n1/N=C/c1cc(Br)c(O)c(Br)c1 was tested, and the Potency was “inactive”.
With N#Cc1cc2c(=O)n3ccccc3nc2n(Cc2ccco2)/c1=N/C(=O)c1ccco1 the Potency was “inactive”.
For O=C(Nc1nccs1)c1cccnc1O, the Potency was “inactive”.
CC(C)OCCCNC(=O)CN1C(=O)c2cccc3cccc1c23 was tested, and the Potency was “inactive”.
With CCCCCCn1c(=O)[nH]c2nc3cc(N)c(C)cc3nc2c1=O the Potency was “inactive”.
For CC(C)C1OC2(C)OC(=N)C1(C#N)C(C#N)(C#N)C2c1ccccc1 (configuration not stated), the Potency was “inactive”.
In the case of COC(=O)Cc1c(C)c2cc3c(c(C)c2oc1=O)OCN(CCc1ccc(F)cc1)C3, the Potency is reported as “inactive”.
With COCCCn1c(=N)c(C(=O)NC2CCCCC2)cc2c(=O)n3cc(C)ccc3nc21 the Potency was “inactive”.
For CCOC(=O)C1CCN(C(=O)Nc2ccc3nc(-c4ccco4)c(-c4ccco4)nc3c2)CC1, the Potency was “inactive”.
For COC(=O)C1CCN(C(=O)COC(=O)c2oc3ccc(OC)cc3c2C)CC1, the Potency was “inactive”.
With CCN(CC)CC(=O)Nc1sc(C)c(C)c1C(=O)c1ccc(C)cc1 the Potency was “inactive”.
In the case of O=c1c2ccccc2oc2cc(NCCCn3ccnc3)ccc12, the Potency is reported as “inactive”.
With CCOCCCn1/c(=N/C(C)=O)c(C#N)cc2c(=O)n3cccc(C)c3nc21 the Potency was “inactive”.
In the case of C=CC[C@@H](Cc1ccc(F)cc1)C(=O)OC[C@H]1CCCN1C(=O)[C@@H](CC=C)CC(=O)N(CCO)Cc1ccccc1, the Potency is reported as 39.8 µM (active).
In the case of COCC(=O)N1CCC(n2nccc2NC(=O)CCOc2ccccc2)CC1, the Potency is reported as “inactive”.
In the case of CC[C@@H](C)[C@H](NC(=O)OC(C)(C)C)c1nnc(S(=O)(=O)Cc2cc(C)ccc2C)o1, the Potency is reported as 39.8 µM (active).
In the case of O=C(CN1C(=O)c2ccccc2C1=O)NCc1ccc(N2CCOCC2)cc1, the Potency is reported as “inactive”.
With O=C(c1cccc(Cl)c1)N1CCC(=O)N(C(COCc2cccc(Cl)c2)Cc2ccccc2)CC1 (configuration not stated) the Potency was 35.5 µM (active).
With COc1ccc(C2C3=C(CCCC3=O)N(CC(=O)O)C3=C2C(=O)CCC3)cc1Br the Potency was “inactive”.
In the case of COc1cccc(C2=CC(c3ccc(OC)c(OC)c3OC)n3ncnc3N2)c1 (configuration not stated), the Potency is reported as “inactive”.
With CCOC(=O)c1ccc(N2C(=O)c3[nH]nc(-c4ccc(OC)cc4)c3C2c2cccc(O)c2)cc1 (configuration not stated) the Potency was 31.6 µM (active).
With O=C(OCCN1C(=O)c2cccc3c(N4CCOCC4)ccc(c23)C1=O)c1ccc(Cl)cc1Cl the Potency was “inactive”.
CCOC(=O)c1c(NC(=O)c2ccno2)c2cc([N+](=O)[O-])ccc2n1C was tested, and the Potency was “inactive”.
In the case of CC(C)OCCCn1c(NN)nc2ccccc2c1=O, the Potency is reported as “inactive”.
With CCOC(=O)c1c(NC(=O)c2ccc(S(=O)(=O)N3CCCC(C)C3)cc2)sc2c1CCN(C(C)C)C2 (configuration not stated) the Potency was “inactive”.
Cc1cc(/C=C2\C(=N)N3N=C(S(C)(=O)=O)SC3=NC2=O)c(C)n1Cc1ccccc1 was tested, and the Potency was “inactive”.
In the case of Cc1[nH]c2ccccc2c1C1=CC(=O)C=CC1=O, the Potency is reported as 39.8 µM (active).
With Nc1c(N(CCC2=CCCCC2)C(=O)COc2ccc(F)cc2Cl)c(=O)[nH]c(=O)n1Cc1ccccc1 the Potency was 11.9 µM (active).
With CCOC(=O)CC1c2nc3ccccc3cc2CN1C(=O)OCC (configuration not stated) the Potency was “inactive”.
With Cc1csc(NC(=O)C2CCN(C(=O)c3ccccc3C)CC2)n1 the Potency was “inactive”.
For O=C(CSc1nnc(NC(=O)c2ccco2)s1)NCc1ccc2c(c1)OCO2, the Potency was “inactive”.
CCOCCCn1c(=N)c(C(=O)NC(C)c2ccccc2)cc2c(=O)n3cc(C)ccc3nc21 (configuration not stated) was tested, and the Potency was “inactive”.
In the case of Clc1ccc(-c2nc(N3CCOCC3)nc3ccccc23)cc1, the Potency is reported as “inactive”.
With O=[N+]([O-])c1c(Nc2ccc(O)cc2)cc(Cl)c2nonc12 the Potency was 2.24 µM (active).
With O=C(COC(=O)/C=C/c1ccc(S(=O)(=O)N2CCc3ccccc32)cc1)NC1CCS(=O)(=O)C1 (configuration not stated) the Potency was “inactive”.
In the case of O=S(=O)(c1ccccc1)c1ccc(N2CCCCCC2)cc1, the Potency is reported as “inactive”.
For Cc1cc(C(=O)N2CCN(C(=O)c3ccco3)CC2)ccc1[N+](=O)[O-], the Potency was “inactive”.
With Cc1ccc(-c2noc(CN(C(=O)c3ccc4c(c3)OCO4)C(C)C)n2)cc1 the Potency was “inactive”.
For CCN1CCCC1CNC(=O)c1ccc2c(c1)NC(=O)/C(=C\c1ccc(OC)c(OC)c1)S2 (configuration not stated), the Potency was 31.6 µM (active).
In the case of CCOC(=O)C1=C(C#N)C(C(=O)OCC)c2ncccc21 (configuration not stated), the Potency is reported as “inactive”.
In the case of O=S(=O)(Nc1ccc(C(O)(C(F)(F)F)C(F)(F)F)cc1)c1cccc2ccccc12, the Potency is reported as 44.7 µM (active).
With CCOc1ccc(-n2c(C)cc(/C=N/NC(=O)C(N)=O)c2C)cc1 the Potency was “inactive”.
In the case of CC(CCCC(C)(C)O)NC(=O)c1ccc(OC2CCN(C(=O)C3CC3)CC2)cc1 (configuration not stated), the Potency is reported as “inactive”.
With Cc1ccc(O)c(NN=C2C(=O)CC(C)(C)CC2=O)c1 the Potency was 20 µM (active).
In the case of CC1CCCCN1C(=O)COC(=O)c1cc(-c2cccs2)nn1-c1ccccc1 (configuration not stated), the Potency is reported as “inactive”.
In the case of COCc1cc(C)nc(SCC(=O)Oc2ccc(Cl)cc2)c1C#N, the Potency is reported as “inactive”.
With O=S(=O)(c1ccc2nc(N3CCN(c4ccccc4)CC3)ccc2c1)N1CCCCC1 the Potency was “inactive”.
CCN(CCNC(=O)C1CCC(=O)N1Cc1ccc(C)cc1)c1ccccc1 (configuration not stated) was tested, and the Potency was “inactive”.
For CCCc1nnc(NC(=O)c2nc(S(=O)(=O)Cc3ccc(C)cc3)ncc2Cl)s1, the Potency was 39.8 µM (active).
With Nc1nc(O)c(CCCOc2ccc(NC(=O)CBr)cc2)c(-c2ccccc2)n1 the Potency was 25.1 µM (active).
In the case of CCOC(=O)CCS(=O)(=O)c1nc(-c2ccccc2)cc(C(F)(F)F)n1, the Potency is reported as 31.6 µM (active).
For Cc1ccc(S(=O)(=O)Nc2nc3n(n2)C(c2ccc(F)cc2)C=C(c2ccccc2)N3)cc1 (configuration not stated), the Potency was “inactive”.
Cc1cc(C)c(C#N)c(SCC(=O)Nc2nonc2N)n1 was tested, and the Potency was “inactive”.
Cc1nn(CCCC(=O)NCc2ccc(F)cc2)c(=O)c2nccn12 was tested, and the Potency was “inactive”.
In the case of CCCc1cc(=O)oc2cc(O[C@@H]3O[C@H](CO)[C@@H](O)[C@H](O)[C@H]3O)ccc12, the Potency is reported as “inactive”.
COc1ccccc1/C=C1\SC(=S)N(CCC(=O)NC2=NCCS2)C1=O was tested, and the Potency was “inactive”.
COc1cc(C)c2sc3ccccc3c(=O)c2c1NCCN(C)C was tested, and the Potency was 44.7 µM (active).
In the case of COc1ccc(-c2cc(=O)oc3cc(OC(=O)C4CCCCC4)ccc23)cc1, the Potency is reported as “inactive”.
Cc1ccc(CN2C(=O)C(=O)c3cc(Br)cc(C)c32)cc1 was tested, and the Potency was 39.8 µM (active).
In the case of Cc1ccc(O)c(-c2n[nH]c3c2C(c2ccccc2F)N(Cc2ccco2)C3=O)c1 (configuration not stated), the Potency is reported as 39.8 µM (active).
For Cc1oc(-c2ccccc2F)nc1C[S+]([O-])CC(=O)NCc1ccc(F)cc1 (configuration not stated), the Potency was “inactive”.
With C=CCS(=O)(=O)c1nc2ccccc2s1 the Potency was 35.5 µM (active).
In the case of CCc1cc(=O)oc2c(CN3CCCC3)c(O)c(Cl)cc12, the Potency is reported as “inactive”.
Cc1ccc(/C=C2\CCC3=C2OC(N)=C(C#N)C3c2ccc(C)cc2)cc1 (configuration not stated) was tested, and the Potency was “inactive”.
In the case of O=C(O)C(=O)/C(=C\c1ccc(Cl)cc1)c1ccc2ccccc2n1, the Potency is reported as “inactive”.
Cc1c(O)ccc2c(CC(=O)N[C@@H](Cc3ccccc3)C(=O)O)cc(=O)oc12 was tested, and the Potency was “inactive”.
For CSc1nc(N2CCN(c3ccccc3Cl)CC2)c2ccccc2n1, the Potency was “inactive”.
In the case of CC1CCN(c2ccc3c(c2)S(=O)(=O)c2cc(C(=O)O)ccc2C3=O)CC1, the Potency is reported as “inactive”.
CN1CCN(C(=O)c2ccc(C(F)(F)F)cc2)CC1 was tested, and the Potency was “inactive”.
In the case of Cc1nnc(NC(=O)CSc2cn(CCNC(=O)c3ccccc3)c3ccccc23)s1, the Potency is reported as “inactive”.
COc1cc2cc(C(=O)N3CCN(Cc4ccc5c(c4)OCO5)CC3)c(=O)oc2cc1OC was tested, and the Potency was “inactive”.
With COc1ccc(OC)c([N+](=O)[O-])c1C(N)=O the Potency was “inactive”.
CCOC(=O)C1C(=O)C=C(c2ccc(NS(C)(=O)=O)cc2)CC1c1ccco1 (configuration not stated) was tested, and the Potency was “inactive”.
With Cc1nc(NC(=O)/C=C/c2ccccc2)sc1C(=O)Nc1ccc(Cl)cc1 the Potency was 39.8 µM (active).
In the case of Oc1ccc(/C=C/c2ccnc3ccccc23)cc1, the Potency is reported as “inactive”.
With O=C(CCl)N(c1ccccc1)C1CCS(=O)(=O)C1 (configuration not stated) the Potency was 17.8 µM (active).
For CCCCCCSc1ccc(-c2nc3cnccn3c2NC2CCCCC2)cc1, the Potency was “inactive”.
In the case of O=C(Nc1cccc(OC(F)(F)F)c1)C1Cc2c(-c3ccc4c(c3)OCO4)ccnc2O1 (configuration not stated), the Potency is reported as 39.8 µM (active).
For O=C1/C(=C\Nn2cnnc2)c2ccccc2C(=O)N1c1ccccc1F, the Potency was “inactive”.
With CC(=O)OCCCNc1cc(Sc2nc3ccccc3s2)c2nonc2c1[N+](=O)[O-] the Potency was 12.6 µM (active).
In the case of COc1ccc(-c2cc(-c3cccs3)nc3sc(C#N)c(N)c23)cc1, the Potency is reported as “inactive”.
With Nc1c(C(=O)c2ccccc2)sc(Nc2ccc(Cl)c(Cl)c2)c1C(=O)Nc1ccccc1 the Potency was 28.2 µM (active).
In the case of O=C(Nc1nc2c(s1)CN(Cc1ccccc1)CC2)C1CCCC1, the Potency is reported as “inactive”.
